MCL1-BIM inh: inhibitors of MCL1 binding to BIM-BH3, primary screen, biochemical, fluorescence polarization; 320,000 compounds, 0.68% hits; GST-MCL1 / FITC-Bim-BH3 fluorescence polarization; Induced myeloid leukemia cell differentiation protein Mcl-1 (Homo sapiens), Q07820; inhibition, % at 10.9 µM;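 active = inhibition above the mean inhibition of all tested compounds plus 3 SD, set per campaign, cut at about 40% in these data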;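 also: higher means more loss of mP so more displacement of Bim peptide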
Bcl-xL primary: inhibitors of human Bcl-xL, primary screen, biochemical, fluorescence polarization, HTS; GST-Bcl-xL / FITC-Bim BH3 peptide fluorescence polarization; inhibition, % at 10.9 µM; 320,000 compounds, 0.7% hits;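 active = inhibition above the mean of all tested compounds plus 3 SD, cutoff set per campaign, cut at about 30% in these data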;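 also: inhibitors lower millipolarization by displacing the labeled peptide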
MEX-5 binding: MEX-5 zinc finger RNA-binding disruptors – biochemical, C. elegans, fluorescence polarization, MLPCN library, primary screen | Zinc finger protein mex-5 (Caenorhabditis elegans), Q9XUB2 | MEX-5/FITC-TCR2 RNA binding; stronger effect = lower value | activity score (negative = inhibition of binding), % at 10 µM | 300,000 compounds, 0.38% hits;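 active = inhibition past about -25% in most replicates, and total fluorescence under double the plate's negative control median, limit read from the data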
Target sequence (Q9XUB2 whole entry, looked up): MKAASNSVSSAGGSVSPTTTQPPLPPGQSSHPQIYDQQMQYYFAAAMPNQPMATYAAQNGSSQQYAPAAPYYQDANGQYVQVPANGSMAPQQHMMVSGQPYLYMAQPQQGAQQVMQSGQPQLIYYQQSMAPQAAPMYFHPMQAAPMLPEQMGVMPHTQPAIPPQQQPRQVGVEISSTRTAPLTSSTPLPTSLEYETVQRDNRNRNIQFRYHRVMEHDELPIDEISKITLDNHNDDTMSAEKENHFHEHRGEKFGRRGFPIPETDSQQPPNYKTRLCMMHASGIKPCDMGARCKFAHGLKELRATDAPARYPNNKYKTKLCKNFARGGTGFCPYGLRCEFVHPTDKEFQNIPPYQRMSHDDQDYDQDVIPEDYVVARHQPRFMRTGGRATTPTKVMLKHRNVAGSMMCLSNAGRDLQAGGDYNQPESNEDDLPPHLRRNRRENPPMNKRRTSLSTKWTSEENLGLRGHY
EBV gp42 block: Epstein-Barr virus gp42 inhibitors, primary screen, biochemical, uHTS, fluorescence polarization | Glycoprotein 42 (Epstein-Barr virus (strain AG876)), Q1HVG2 | 220,000 compounds, 0.42% hits | Fluorescence polarization binding assay, mP read-out | inhibition, % (tested at 21.74 µM) | AID 1085, 2008; in the data active = inhibition above about 50%
Target sequence (Q1HVG2 whole entry, looked up): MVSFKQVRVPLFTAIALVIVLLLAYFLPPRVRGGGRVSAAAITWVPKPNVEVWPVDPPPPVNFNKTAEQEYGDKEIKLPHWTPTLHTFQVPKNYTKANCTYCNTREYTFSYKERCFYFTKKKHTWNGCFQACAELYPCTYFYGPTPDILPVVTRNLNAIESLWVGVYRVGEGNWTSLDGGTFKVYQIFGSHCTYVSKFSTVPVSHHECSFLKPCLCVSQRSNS
E coli Lon inh: inhibitors of E. coli Lon protease, primary screen, biochemical, fluorescence polarization; 360,000 compounds, 0.42% hits; P0A9M0; purified E. coli Lon protease; inhibition, % at 7.94 µM; in the data active = inhibition above about 13%, passing the limit was not always enough
GLD-1 RNA inh: GLD-1/TGE RNA complex disruptors, primary screen, biochemical, fluorescence polarization; purified GLD-1 + fluorescein TGE RNA; inhibition, % at 5.96 µM; 320,000 compounds, 0.44% hits;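 active = percent inhibition above a per-plate cutoff, the plate mean of test compounds plus 3 SD, cut at about 30% in these data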
Large screens that a line does not name were inactive. Most compounds without a hit are left out; they make up all but 1.4% or so of the library.

COc1ccc(S(=O)(=O)N2CCCCC2)cc1NC(=O)CCNC(=O)c1ccccc1Cl	Bcl-xL primary 32 (no result: MEX-5 binding, EBV gp42 block)
Cc1nn(CC(=O)OCC(=O)c2ccc(OC(F)F)cc2)c(C)c1[N+](=O)[O-]	none (no result: MEX-5 binding, EBV gp42 block)
CCCCC1=CC2=CC(=O)C(C)(O)C(=O)C2=CO1 (stereo not given)	MEX-5 binding inconclusive (no result: EBV gp42 block, E coli Lon inh)
O=C(NC1CCCCCC1)c1cc(S(=O)(=O)N2CCCCC2)ccc1N1CCOCC1	none
CC(NC(=O)c1ccccc1)C(=O)OCC(=O)c1ccc(Br)cc1 (stereo not given)	Bcl-xL primary 169 (no result: EBV gp42 block)
Cc1ccc(S(=O)(=O)NNC(=S)NC(=O)c2ccc([N+](=O)[O-])cc2)cc1	MEX-5 binding -31
Cc1nn(-c2ccccc2)c(NC(=O)c2cccs2)c(-c2ccccc2Cl)c1=O	none (no result: MEX-5 binding)
COc1ccc(/C=C2\SC(=S)N(CCC(=O)NC3CCCC3)C2=O)cc1OC	MEX-5 binding -27.0 (no result: EBV gp42 block)
O=C(O)C(c1ccccc1)C1(O)CC2CCC1C2 (stereo not given)	none (no result: MCL1-BIM inh, Bcl-xL primary, MEX-5 binding, EBV gp42 block, GLD-1 RNA inh)
Cc1ccc(-c2cc(-c3ccc(C)o3)nc(N)c2C#N)cc1	MCL1-BIM inh 45.4, Bcl-xL primary 32.3, GLD-1 RNA inh 38.7
Cc1ccc(N=Cc2sc(O)c3ccccc23)cc1	none
O=c1cc(-c2ccc([N+](=O)[O-])cc2)nc2cc(-c3ccc(Cl)cc3)[nH]n12	EBV gp42 block 83 (no result: MEX-5 binding, E coli Lon inh)
O=C(Nc1ccc(Br)cn1)c1cccc2ccccc12	none (no result: EBV gp42 block)
CC(O)c1ccc(Oc2cnccn2)cc1 (stereo not given)	none (no result: EBV gp42 block)
Cc1cc(/C=N/Nc2ccc([N+](=O)[O-])cn2)c(C)n1-c1ccc(C(=O)O)cc1	EBV gp42 block 61
O=C(NCC(c1cccnc1)N1CCN(c2ccc(F)cc2)CC1)c1ccco1 (stereo not given)	Bcl-xL primary 151
c1ccc2c(c1)nc(NCC1CCCO1)c1nnnn12 (stereo not given)	Bcl-xL primary 40.4
Cc1cc(-c2ccc(N3CCOCC3)cc2)nc2ccccc12	EBV gp42 block 56
Cc1nc(S/C(=C/c2ccc(-c3cccc(Cl)c3)o2)C(=O)O)n[nH]1	MEX-5 binding -35
Cc1ccc2c(c1)C(=O)CCN2	none
COc1cc(SC)ccc1C(=O)Nc1cccc(S(=O)(=O)NC2=NCCCCC2)c1	GLD-1 RNA inh 165 (no result: EBV gp42 block)
CCOc1ccc2[nH]c(SCC(=O)OC)c([N+](=O)[O-])c2c1	Bcl-xL primary 39
CC1CCCCN1CCNC(=O)C1CCCN(c2ncnc3c2nc2n3CCCCC2)C1 (stereo not given)	Bcl-xL primary 39 (no result: EBV gp42 block)
Cc1ccc(NS(=O)(=O)c2cc(C(=O)N(C)C3CCN(C)CC3)ccc2Cl)cc1Cl	none (no result: MCL1-BIM inh, Bcl-xL primary, MEX-5 binding, EBV gp42 block)
COC(=O)CCC(=O)OC1(C)C(=O)C2=CN(c3ccc(OC)cc3)C(c3ccc(OC)cc3)=CC2=C(Br)C1=O (stereo not given)	none (no result: EBV gp42 block)
Cn1c(C(=O)N2CCOCC2)cc2c(=O)n3ccccc3nc21	none (no result: EBV gp42 block)
Clc1cc(Cl)c2nc(N3CCCCC3)sc2c1	none
Cc1cc(O)c(C(C)C)cc1N=C1CSC(=O)N1	Bcl-xL primary 40, MEX-5 binding inconclusive
COc1ccc(N(CC(O)CN2CCOCC2)S(=O)(=O)c2ccc(C)cc2)cc1 (stereo not given)	none (no result: EBV gp42 block)
O=C(N/N=C\c1cc([N+](=O)[O-])ccc1N1CCCC1)c1ccccn1	MEX-5 binding -27.4
O=C1CSC(=S)N1N1C(=O)c2cccc([N+](=O)[O-])c2C1=O	MEX-5 binding -28 (no result: E coli Lon inh)
CN(CC(=O)NCc1ccccc1F)S(=O)(=O)c1ccc(Cl)cc1	none (no result: EBV gp42 block)
CCOC(=O)[C@@H]1[C@H]2COc3cc(OC)ccc3[C@@H]2N2C(=O)N(c3ccc(F)cc3)C(=O)[C@@]12C	none (no result: MCL1-BIM inh, Bcl-xL primary, MEX-5 binding, EBV gp42 block)
COc1ccc(F)cc1-c1cc(C(=O)NCc2cccc(Cl)c2)[nH]n1	none (no result: MCL1-BIM inh, Bcl-xL primary, MEX-5 binding, EBV gp42 block, GLD-1 RNA inh)
CN(C)CCCn1c(=O)n(CCc2ccccc2)c(=O)c2c3c(sc21)CCCCC3	Bcl-xL primary 56.1
COc1c(C(=O)Nc2ccc(Br)cn2)ccc2ccccc12	Bcl-xL primary 56.8 (no result: EBV gp42 block)
Cc1onc(-c2c(Cl)cccc2Cl)c1CO/N=C(\C#N)c1c(Cl)cccc1Cl	none
Cc1c(Cl)cccc1NC(=O)CCNC(=O)N1CC(=O)Nc2ccccc21	none (no result: EBV gp42 block)
CCCN1C(=O)/C(=C/c2ccc(C)o2)SC1=Nc1ccc(OC)cc1	MEX-5 binding -72
Cc1ccc(NC(=O)CCC(=O)c2cccs2)cc1F	none (no result: EBV gp42 block)
O=C(NNc1ccccn1)C(=O)NNS(=O)(=O)c1ccc(F)cc1	MEX-5 binding -31
CC1(C)CC(=O)C2=C(C1)Nc1ccccc1NC2c1cccs1 (stereo not given)	none
COC(=O)c1ccc2c(=O)sc(N3CCC(C(N)=O)CC3)nc2c1	EBV gp42 block 85
COc1ccc(N=Cc2cc(Cc3ccccc3Cl)cc([N+](=O)[O-])c2O)cc1OC	EBV gp42 block 104.2
Cc1cc(C)n2c(SC/C(O)=C(\C#N)c3nc4ccccc4[nH]3)nnc2n1	EBV gp42 block 67
CCC(=O)NNC(=O)Cc1c(C)n(C(=O)c2ccc(Cl)cc2)c2ccc(OC)cc12	none (no result: EBV gp42 block)
CCN(CC)c1ccc(/C=C/c2nc3ccccc3s2)cc1	MEX-5 binding -32 (no result: E coli Lon inh)
COCCN1C=C2C(=O)C(C)(OC(=O)CCC(=O)OC)C(=O)C(Br)=C2C=C1c1ccc(OC)cc1 (stereo not given)	MCL1-BIM inh 44, Bcl-xL primary 37 (no result: EBV gp42 block)
Oc1ccc2ccccc2c1/C=N/Nc1nnc(-c2ncc[nH]2)c2ccccc12	MEX-5 binding -35
O=C(c1ccco1)N1CCN(C(=O)c2ccc(Br)o2)CC1	none (no result: MCL1-BIM inh, Bcl-xL primary, MEX-5 binding, EBV gp42 block, GLD-1 RNA inh)
COC(=O)CSc1nc(NC(C)(C)C)nc(N(C)C)n1	none
CCCCn1nc(-c2ccccc2)c2nc3ccccc3nc21	MEX-5 binding inconclusive, EBV gp42 block 154.4 (no result: E coli Lon inh)
Cc1cc(NC(=O)CSCC(=O)N(C)Cc2ccc(Cl)cc2Cl)no1	none (no result: EBV gp42 block)
CCCCOC(=O)C(C#N)c1nc2ccccc2nc1N1CCOCC1 (stereo not given)	none
CCN(CC(=O)NCc1cccs1)S(=O)(=O)c1cccc(Br)c1	none (no result: MEX-5 binding, EBV gp42 block)
CCN(CC)CCCN1C=C2C(=O)C(C)(OC(=O)CCc3ccccc3)C(=O)C=C2C=C1c1ccc(C#N)cc1 (stereo not given)	none
CC(C)c1onc(C(=O)NC2CCCCC2)c1[N+](=O)[O-]	none

Source: PubChem BioAssay
